The results in this text go back to PubChem BioAssay.

Assay [1] has as its system Plasmodium falciparum Sir2 (PF13_0152, Sir2A). The assay can be described thus: Plasmodium falciparum Sir2A binding compounds – biochemical, small-molecule microarray, 635 nm fluorescence, primary screen (AID 1098).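 Also: score merges spot fluorescence intensity with its signal-to-noise ratio.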 As to conditions: fluorescence 635 nm, higher = more signal.
Assay [2] in a line: probe aDKK1 binding to arrayed compounds – biochemical, biotinylated probe, 635/667 nm fluorescence, primary screen (AID 1099).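 Also: score merges 667nm spot fluorescence with signal to noise across triplicate slides.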 As to conditions: small-molecule microarray, higher = more signal.
Assay [3] is described as follows: probe aCHRDL2 binding to arrayed compounds – biochemical, biotinylated probe, 635/667 nm fluorescence, primary screen (AID 1100). As to conditions: small-molecule microarray, higher = more signal.
The nature of assay [4]: change in splice reporter luminescence, either direction, cell-based, HEK293, spliceosome inhibition project, primary screen (AID 1101).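 Also: HEK293 cells carrying a splicing-competent luciferase reporter gene; test concentration not given here.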 As to conditions: HEK293 splicing luciferase reporter, 24 h, higher = more signal, called active from +8 up or from −8 down.
The target of assay [5] is Fibroblast growth factor 10 (Homo sapiens) (UniProt O15520). The assay can be described thus: compounds binding fibroblast growth factor 10 – biochemical, small-molecule microarray, 635 nm fluorescence, primary screen (AID 1102). As to conditions: FGF10 binding, fluorescence 635 nm, higher = more signal.
Fibroblast growth factor 10 (Homo sapiens), sequence (O15520 whole entry, looked up): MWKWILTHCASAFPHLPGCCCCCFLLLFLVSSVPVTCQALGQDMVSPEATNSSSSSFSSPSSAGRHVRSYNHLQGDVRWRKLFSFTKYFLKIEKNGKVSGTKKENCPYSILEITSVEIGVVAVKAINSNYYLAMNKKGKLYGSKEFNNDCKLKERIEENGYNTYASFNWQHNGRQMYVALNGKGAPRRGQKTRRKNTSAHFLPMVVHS
The test system of assay [6] is glycogen synthase kinase-3 (GSK3A per assay name; protocol says GSK3B). The experiment in a line: compounds binding glycogen synthase kinase-3 – biochemical, small-molecule microarray, 635 nm fluorescence, GSK3A, primary screen (AID 1103). Also: the record names both GSK3A and GSK3B. As to conditions: fluorescence 635 nm, higher = more signal.
Assay [7] deals with Epidermal growth factor receptor (Homo sapiens) (UniProt P00533). The assay can be described thus: compounds binding epidermal growth factor receptor – biochemical, small-molecule microarray, 635 nm fluorescence, primary screen (AID 1104).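 Also: score merges 667 nm emission intensity with spot signal to noise over triplicate slides.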 As to conditions: EGFR binding, higher = more signal.
Epidermal growth factor receptor (Homo sapiens), sequence (P00533 whole entry, looked up): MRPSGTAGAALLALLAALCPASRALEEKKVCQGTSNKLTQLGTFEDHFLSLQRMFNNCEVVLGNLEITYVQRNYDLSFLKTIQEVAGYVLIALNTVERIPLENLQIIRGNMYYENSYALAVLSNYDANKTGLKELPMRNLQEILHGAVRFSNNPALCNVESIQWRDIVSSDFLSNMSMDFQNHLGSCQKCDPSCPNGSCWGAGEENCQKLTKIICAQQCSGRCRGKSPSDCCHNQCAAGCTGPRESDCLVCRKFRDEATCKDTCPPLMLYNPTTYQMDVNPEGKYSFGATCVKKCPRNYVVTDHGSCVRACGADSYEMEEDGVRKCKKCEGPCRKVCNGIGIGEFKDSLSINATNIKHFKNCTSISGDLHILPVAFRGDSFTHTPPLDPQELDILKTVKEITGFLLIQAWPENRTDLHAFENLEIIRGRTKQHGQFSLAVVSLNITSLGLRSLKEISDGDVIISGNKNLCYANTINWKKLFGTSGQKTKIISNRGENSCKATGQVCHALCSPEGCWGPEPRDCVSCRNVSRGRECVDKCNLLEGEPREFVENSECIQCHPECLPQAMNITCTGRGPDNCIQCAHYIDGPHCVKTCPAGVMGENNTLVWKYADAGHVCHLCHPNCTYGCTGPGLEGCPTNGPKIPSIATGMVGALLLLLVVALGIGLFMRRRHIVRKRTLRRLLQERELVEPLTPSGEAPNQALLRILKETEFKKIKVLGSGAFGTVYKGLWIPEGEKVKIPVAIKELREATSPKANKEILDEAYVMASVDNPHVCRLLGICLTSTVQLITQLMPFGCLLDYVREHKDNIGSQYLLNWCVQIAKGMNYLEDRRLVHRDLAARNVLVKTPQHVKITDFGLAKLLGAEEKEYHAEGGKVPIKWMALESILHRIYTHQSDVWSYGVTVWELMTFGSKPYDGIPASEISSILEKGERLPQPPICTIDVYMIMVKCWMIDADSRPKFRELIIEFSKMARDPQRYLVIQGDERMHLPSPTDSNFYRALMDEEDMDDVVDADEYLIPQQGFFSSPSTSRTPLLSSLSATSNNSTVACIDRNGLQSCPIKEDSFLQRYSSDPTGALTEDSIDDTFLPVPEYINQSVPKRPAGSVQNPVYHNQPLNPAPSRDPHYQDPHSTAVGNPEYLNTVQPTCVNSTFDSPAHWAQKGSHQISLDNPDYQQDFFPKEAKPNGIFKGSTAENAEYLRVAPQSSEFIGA
The target in assay [8] is Follistatin-related protein 3 (Homo sapiens) (UniProt O95633). The experiment in a line: compounds binding follistatin-related protein 3 – biochemical, small-molecule microarray, 635 nm fluorescence, primary screen (AID 1105).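 Also: score merges emission near 667 nm and signal to noise per printed spot across three slides.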 As to conditions: FSTL3 binding, higher = more signal.
Follistatin-related protein 3 (Homo sapiens), sequence (O95633 whole entry, looked up): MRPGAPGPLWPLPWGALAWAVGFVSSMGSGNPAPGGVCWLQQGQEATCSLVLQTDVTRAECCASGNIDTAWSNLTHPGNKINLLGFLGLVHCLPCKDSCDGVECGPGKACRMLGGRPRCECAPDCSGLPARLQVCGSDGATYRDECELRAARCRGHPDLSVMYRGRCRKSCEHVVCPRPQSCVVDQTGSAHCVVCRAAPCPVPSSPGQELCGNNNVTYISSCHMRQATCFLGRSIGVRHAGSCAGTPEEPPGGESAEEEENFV
The target in assay [9] is Dickkopf-related protein 1 (Homo sapiens) (UniProt O94907). The experiment in a line: small molecules binding DKK1 protein – biochemical, small-molecule microarray, 635 nm fluorescence scan, primary screen (AID 1106).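 Also: score merges emission near 667 nm with signal to noise over three replicate slides.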 As to conditions: higher = more signal.
Dickkopf-related protein 1 (Homo sapiens), sequence (O94907 whole entry, looked up): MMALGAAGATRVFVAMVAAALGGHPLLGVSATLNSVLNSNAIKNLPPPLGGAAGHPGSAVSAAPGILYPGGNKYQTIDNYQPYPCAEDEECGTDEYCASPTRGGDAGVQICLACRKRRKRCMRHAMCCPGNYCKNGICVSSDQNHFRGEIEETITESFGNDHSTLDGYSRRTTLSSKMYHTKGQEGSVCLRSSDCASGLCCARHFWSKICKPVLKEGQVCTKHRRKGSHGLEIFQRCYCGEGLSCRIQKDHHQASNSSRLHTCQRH
Assay [10] concerns Inhibin beta A chain (activin A). The assay can be described thus: small molecules binding activin A – biochemical, small-molecule microarray, 635 nm fluorescence scan, primary screen (AID 1107).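 Also: mouse activin A protein probed at 4.33 µg/mL on printed slides; score merges bound-protein fluorescence near 667 nm with spot signal-to-noise.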 As to conditions: INHBA, higher = more signal.
For assay [11], the system named is Human papillomavirus type 1a protein E7 (residues 44-93). The experiment in a line: small molecules binding HPV E7 44-93 – biochemical, small-molecule microarray, residues 44-93, 635 nm fluorescence, primary screen (AID 1108).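 Also: E7 fragment applied at 1 µg/mL in TBST for 1 h at 4 C; score combines spot fluorescence with its signal to noise ratio.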 As to conditions: fluorescence 635 nm, higher = more signal.
A short description of assay [12]: hepatitis C replication reporter changes, two-sided – Huh7 cells, luciferase reporter, HCV replication inhibitor project, primary screen (AID 1109).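 Also: huh7 hepatoma cells harbouring a luciferase neomycin HCV replicon reporter; luciferase luminescence as measure of HCV replicon replication; test concentration not given here.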 As to conditions: Huh7 HCV replicon luciferase reporter, 48 h; higher = more signal. For orientation: Reporter assays use an easily measured gene product as a stand-in for the process of interest.
Assay [13] addresses Left-right determination factor 2 (Homo sapiens) (UniProt O00292). The assay can be described thus: small molecules binding LEFTY2 protein – biochemical, small-molecule microarray, 635 nm fluorescence scan, primary screen (AID 1110). As to conditions: higher = more signal.
Assay [14] deals with Calmodulin-1 (Homo sapiens) (UniProt P0DP23). The assay can be described thus: small molecules binding calmodulin-1 with EGTA – biochemical, small-molecule microarray, Cy5-labelled CALM1, profiling panel (AID 1111).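 Also: labelled calmodulin applied in Tris saline Tween buffer holding calcium plus EGTA and DTT.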 As to conditions: Cy5-CALM1 binding fluorescence, higher = more signal.
The target is the same in assay [15]. The experiment in a line: small molecules binding Ca-loaded calmodulin-1 – biochemical, small-molecule microarray, Cy5-labelled CALM1, plus calcium, artefact control for SMM control-protein annotation, profiling panel (AID 1112).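 Also: score merges spot fluorescence with signal to noise from triplicate slides.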 As to conditions: Cy5-CALM1 binding fluorescence, higher = more signal.
Assay [16] can be described thus: probe aWnt5a binding to arrayed compounds – biochemical, biotinylated probe, 635/667 nm fluorescence, primary screen (AID 1113).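 Also: score merges 667 nm fluorescence intensity with signal-to-noise per printed feature.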 As to conditions: small-molecule microarray, higher = more signal.
Assay [17] can be described thus: probe aShh binding to arrayed compounds – biochemical, biotinylated probe, 635/667 nm fluorescence, primary screen (AID 1114).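 Also: probe is biotin-labelled aShh protein from a stem cell growth factor screen; measures binding of labelled protein to compounds printed on the slide; score merges feature fluorescence at 667 nm with signal-to-noise.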 As to conditions: small-molecule microarray, higher = more signal.
Assay [18] in a line: probe aNog binding to arrayed compounds – biochemical, biotinylated probe, 635/667 nm fluorescence, primary screen (AID 1115).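 Also: probe is biotinylated aNog protein used at 0.15 µg/mL for 1 h at 4 C; z-score combines 667 nm fluorescence of each spot with its signal to noise.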 As to conditions: small-molecule microarray, higher = more signal.
For assay [19], the target named is Torsin-1A-interacting protein 1 (Homo sapiens) (UniProt Q5JTV8). The assay can be described thus: compound microarray binding of lysate hLAP1 – cell lysate, small-molecule microarray, COS7 lysate, 635/667 nm fluorescence, primary screen (AID 1116). As to conditions: 635 nm fluorescence, higher = more signal.
Torsin-1A-interacting protein 1 (Homo sapiens), sequence (Q5JTV8 whole entry, looked up): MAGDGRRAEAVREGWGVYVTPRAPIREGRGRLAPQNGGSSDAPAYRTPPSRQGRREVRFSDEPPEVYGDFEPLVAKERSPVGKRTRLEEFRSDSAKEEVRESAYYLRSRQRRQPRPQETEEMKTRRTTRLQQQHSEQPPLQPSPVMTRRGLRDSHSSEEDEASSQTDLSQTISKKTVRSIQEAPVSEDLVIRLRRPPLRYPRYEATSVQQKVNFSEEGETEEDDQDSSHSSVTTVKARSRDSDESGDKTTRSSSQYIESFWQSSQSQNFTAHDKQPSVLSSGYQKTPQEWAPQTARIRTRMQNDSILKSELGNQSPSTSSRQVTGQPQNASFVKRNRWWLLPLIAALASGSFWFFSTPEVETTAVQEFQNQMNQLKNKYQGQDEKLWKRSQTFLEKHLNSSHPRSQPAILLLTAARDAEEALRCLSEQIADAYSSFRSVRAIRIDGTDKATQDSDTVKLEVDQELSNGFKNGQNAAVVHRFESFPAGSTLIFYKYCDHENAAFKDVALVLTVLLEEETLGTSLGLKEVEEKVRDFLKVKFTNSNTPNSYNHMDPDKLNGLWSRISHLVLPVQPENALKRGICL
Assay [20] deals with Alpha-bungarotoxin (Bungarus multicinctus) (UniProt P60615). The assay can be described thus: compounds binding labelled alpha-BTX control protein – biochemical, small-molecule microarray, Alexa647 label, 635/667 nm fluorescence, artefact control for SMM control protein annotation, profiling panel (AID 1117). As to conditions: alpha-BTX-A647 binding fluorescence, higher = more signal.
Alpha-bungarotoxin (Bungarus multicinctus), sequence (P60615 whole entry, looked up): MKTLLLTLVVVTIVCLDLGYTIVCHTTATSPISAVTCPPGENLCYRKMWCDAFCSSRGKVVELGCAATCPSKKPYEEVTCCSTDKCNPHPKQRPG

Calls of active or inactive are those of the source.

Left-right determination factor 2 (Homo sapiens), sequence (O00292 whole entry, looked up): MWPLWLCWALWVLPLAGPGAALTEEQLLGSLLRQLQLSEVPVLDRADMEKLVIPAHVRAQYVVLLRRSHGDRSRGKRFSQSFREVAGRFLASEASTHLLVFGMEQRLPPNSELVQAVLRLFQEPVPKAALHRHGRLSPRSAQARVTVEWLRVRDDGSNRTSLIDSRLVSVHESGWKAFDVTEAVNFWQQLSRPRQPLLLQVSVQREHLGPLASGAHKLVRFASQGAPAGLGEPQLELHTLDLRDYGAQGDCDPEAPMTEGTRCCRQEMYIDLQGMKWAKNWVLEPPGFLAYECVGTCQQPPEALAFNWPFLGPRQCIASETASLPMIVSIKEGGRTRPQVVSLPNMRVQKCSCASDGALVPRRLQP

In the case of `COCCCNC(=O)[C@@]1(Cc2ccccc2)N=C(c2ccc(OCCCO)cc2)O[C@H]1c1ccccc1N=[N+]=[N-]`, the composite z-score in [1] was 0.481; in [2] it was 1.22; in [3], 1.19; in [5] it was 1.2; in assay [6], 1.24; in assay [7], -0.176. In addition, the composite z-score in assay [8] was 0.176; in assay [9] it was 0.101; in assay [10], 1.31; in assay [11], 0.175; in assay [13] it was -0.151; in assay [14] it was 1.05. In addition, the composite z-score was found to be 0.945 in assay [15]; 0.115 in assay [16]; 1.02 in assay [17]; 0.805 in [18]; 0.948 in [19]; 1.35 in assay [20]. Moreover, the values for the z-score in [4] and in assay [12] were -1.3 (inactive) and -2.59, respectively.
As to `C=CC[C@]1(C(=O)N2CCCCC2)COC(c2ccc(OCCCO)cc2)=N1`, the composite z-score in [1] is -0.0697; in [2], -0.0336; in assay [3], 0.83; in [5] it was -0.621; in assay [6], -0.217; in assay [7], -1. Moreover, the composite z-score is -1.32 in assay [8]; -0.358 in assay [9]; 1.28 in assay [10]; 0.0296 in assay [11]; -0.727 in [13]; -1.56 in [14]. The composite z-score is -0.29 in assay [15]; -0.176 in assay [16]; -0.138 in assay [17]; 0.179 in assay [18]; 1.01 in [19]; -0.212 in assay [20]. In addition, the z-score in [4] is 0.682 (inactive); in assay [12], -1.1.
For the compound `COc1ccc([Si](C)(C)[C@H]2[C@H](CC(=O)N3Cc4ccccc4C[C@H]3CO)O[C@@]3(C(=O)N(Cc4cccc(N5C(=O)COc6ccccc65)c4)c4ccccc43)[C@@H]2C)cc1`, the composite z-score is 1.18 in assay [1]; -0.225 in assay [2]; -0.261 in assay [3]; 0.818 in assay [5]; 0.52 in assay [6]; 1.13 in assay [7]. Moreover, the composite z-score in assay [8] is 1.26; in [9], 1.12; in [10], 1.23; in [11], 0.354; in assay [13] it was 0.818; in [14], 0.191. For the same compound, the composite z-score in [15] is -0.185; in [16], 0.0094; in assay [17] it was 0.0637; in [18], -0.0118; in assay [19], 0.7; in assay [20], 1.87. The z-score is -1.72 (inactive) in assay [4] and -3.73 in [12].
Regarding `COc1ccc(C#Cc2ccc3c(c2)[C@]2(C(=O)N3)[C@H](c3ccc(O)cc3)N3[C@H](c4ccccc4)[C@H](c4ccccc4)OC(=O)[C@H]3[C@@H]2C(=O)N2CCN(c3ncccn3)CC2)cc1`, the composite z-score in [1] came out at 0.595; in assay [2], 0.762; in [3], 0.657; in [5] it was 0.388; in assay [6] it was 0.424; in assay [7] it was 0.0077. Besides, the composite z-score in assay [8] is 0.219; in assay [9], -0.0775; in [10], 0.0381; in assay [11] it was 0.778; in [13], -0.0042; in [14] it was 1.95. Besides, the composite z-score stood at 0.707 in assay [15]; 0.0236 in assay [16]; 0.842 in assay [17]; 0.353 in assay [18]; 1.28 in [19]; 1.75 in [20]. The z-score in assay [4] is -0.835 (inactive); in assay [12], -1.15.
`C=CCC1(CC=C)C[C@H]2CO[C@H](c3ccc(OC)cc3)N2C1=O`: the composite z-score in assay [1] was 0.695; in assay [2], -0.17; in assay [3], 0.317; in [5], -0.193; in assay [6], -0.217; in assay [7], 0.291. The composite z-score in [8] was 0.576; in assay [9], 0.917; in [10], 1.55; in [11] it was -0.107; in [13], 0.447; in [14], -1.56. Moreover, the composite z-score in [15] is -2.31; in assay [16], -0.124; in assay [17] it was -0.271; in assay [18], -0.0887; in assay [19] it was 0.656; in assay [20], 0.278. The values for the z-score in assay [4] and in [12] were -0.512 (inactive) and 0.805, respectively.
For the compound `CC1CC/C=C\[C@H]2OC34C=CCN(C(C)C)C(=O)[C@H]3N(C(CO)C(C)C)C(=O)[C@@H]4C2C(=O)O1` (stereo not given in full), the composite z-score was -0.144 in [1]; 0.0383 in assay [2]; 0.228 in assay [3]; -0.505 in assay [5]; -0.95 in assay [6]; -0.818 in assay [7]. The composite z-score in [8] was -0.253; in [9] it was -0.429; in assay [10], 0.64; in assay [11], -1.48; in assay [13], -0.944; in assay [14], -1. Further, the composite z-score in [15] was -0.339; in assay [16], -0.202; in assay [17] it was -0.0626; in assay [18], -0.178; in assay [19], 0.193; in [20], -2.8. Besides, the figures for the z-score in [4] and in [12] were -0.0607 (inactive) and -0.403, respectively.
